{"source": "the supplement of paper PMC11732987", "about": "“Enantioselective OTUD7B fragment discovery through chemoproteomics screening and high-throughput optimisation” (Communications Chemistry, 2025)", "assay_in_all_cases": "log2 ratio of Biotin-Ahx-Ub-VS probe labelling (fragment/DMSO); higher = less target engagement (more negative = stronger competition), active = hit call of the paper (q ≤ 0.05, log2 ratio ≤ -1)", "settings_in_all_cases": "compound concentration: 200 uM; treatment time: 3 h", "key": {"[1]": {"molecular_target": "T1, USP19 (UniProt O94966)", "T1 sequence (whole entry)": "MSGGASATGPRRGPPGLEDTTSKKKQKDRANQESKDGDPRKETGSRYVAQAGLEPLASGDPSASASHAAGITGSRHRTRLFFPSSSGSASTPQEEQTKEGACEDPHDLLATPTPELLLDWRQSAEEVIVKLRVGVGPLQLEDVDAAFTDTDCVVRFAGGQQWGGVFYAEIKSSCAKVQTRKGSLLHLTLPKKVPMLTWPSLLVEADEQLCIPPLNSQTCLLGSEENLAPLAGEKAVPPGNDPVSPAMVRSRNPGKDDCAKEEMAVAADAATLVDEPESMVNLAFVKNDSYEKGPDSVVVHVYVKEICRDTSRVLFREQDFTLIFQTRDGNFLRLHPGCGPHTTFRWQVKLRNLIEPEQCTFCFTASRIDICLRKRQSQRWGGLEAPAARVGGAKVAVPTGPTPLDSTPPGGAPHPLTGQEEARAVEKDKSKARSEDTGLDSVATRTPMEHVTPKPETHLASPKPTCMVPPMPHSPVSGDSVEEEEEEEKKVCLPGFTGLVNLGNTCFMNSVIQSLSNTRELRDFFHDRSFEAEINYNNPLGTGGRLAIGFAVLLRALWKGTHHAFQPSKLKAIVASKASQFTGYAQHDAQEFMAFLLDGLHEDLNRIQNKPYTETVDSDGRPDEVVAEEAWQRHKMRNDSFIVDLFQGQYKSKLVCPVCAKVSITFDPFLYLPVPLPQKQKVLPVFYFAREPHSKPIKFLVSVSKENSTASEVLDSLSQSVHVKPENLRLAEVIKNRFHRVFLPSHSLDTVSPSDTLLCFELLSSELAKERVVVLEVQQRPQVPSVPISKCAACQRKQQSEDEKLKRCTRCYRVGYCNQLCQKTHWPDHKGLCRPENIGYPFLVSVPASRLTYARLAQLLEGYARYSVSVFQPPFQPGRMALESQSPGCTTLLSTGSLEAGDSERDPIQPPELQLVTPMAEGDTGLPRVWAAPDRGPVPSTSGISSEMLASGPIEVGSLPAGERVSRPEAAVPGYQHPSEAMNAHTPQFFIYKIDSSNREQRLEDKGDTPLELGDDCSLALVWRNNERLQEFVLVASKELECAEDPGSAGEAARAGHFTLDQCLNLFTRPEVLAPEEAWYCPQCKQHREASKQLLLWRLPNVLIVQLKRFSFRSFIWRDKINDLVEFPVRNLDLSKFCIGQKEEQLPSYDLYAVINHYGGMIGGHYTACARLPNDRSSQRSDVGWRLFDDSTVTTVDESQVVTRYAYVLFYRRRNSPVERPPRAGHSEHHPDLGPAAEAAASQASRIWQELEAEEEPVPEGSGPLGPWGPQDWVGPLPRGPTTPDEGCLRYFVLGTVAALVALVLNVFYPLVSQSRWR", "how_it_was_run": "(§1)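 HEK293T lysate in Tris/CHAPS/IGEPAL buffer with protease inhibitors (495 µg per sample) was given fragment at 200 µM or vehicle for 3 h, in triplicate. It then received Biotin-Ahx-Ub-VS at 0.5 µM final for 1 h. Labelled DUBs were NeutrAvidin-enriched, digested with LysC and trypsin, and run by diaPASEF LC-MS/MS. Values are average log2 fragment/vehicle ratios by unpaired t-test on global-median-normalised Spectronaut quantities of proteins with ≥2 unique peptides.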"}, "[2]": {"molecular_target": "USP24 (UniProt Q9UPU5)", "sequence (Q9UPU5 whole entry)": "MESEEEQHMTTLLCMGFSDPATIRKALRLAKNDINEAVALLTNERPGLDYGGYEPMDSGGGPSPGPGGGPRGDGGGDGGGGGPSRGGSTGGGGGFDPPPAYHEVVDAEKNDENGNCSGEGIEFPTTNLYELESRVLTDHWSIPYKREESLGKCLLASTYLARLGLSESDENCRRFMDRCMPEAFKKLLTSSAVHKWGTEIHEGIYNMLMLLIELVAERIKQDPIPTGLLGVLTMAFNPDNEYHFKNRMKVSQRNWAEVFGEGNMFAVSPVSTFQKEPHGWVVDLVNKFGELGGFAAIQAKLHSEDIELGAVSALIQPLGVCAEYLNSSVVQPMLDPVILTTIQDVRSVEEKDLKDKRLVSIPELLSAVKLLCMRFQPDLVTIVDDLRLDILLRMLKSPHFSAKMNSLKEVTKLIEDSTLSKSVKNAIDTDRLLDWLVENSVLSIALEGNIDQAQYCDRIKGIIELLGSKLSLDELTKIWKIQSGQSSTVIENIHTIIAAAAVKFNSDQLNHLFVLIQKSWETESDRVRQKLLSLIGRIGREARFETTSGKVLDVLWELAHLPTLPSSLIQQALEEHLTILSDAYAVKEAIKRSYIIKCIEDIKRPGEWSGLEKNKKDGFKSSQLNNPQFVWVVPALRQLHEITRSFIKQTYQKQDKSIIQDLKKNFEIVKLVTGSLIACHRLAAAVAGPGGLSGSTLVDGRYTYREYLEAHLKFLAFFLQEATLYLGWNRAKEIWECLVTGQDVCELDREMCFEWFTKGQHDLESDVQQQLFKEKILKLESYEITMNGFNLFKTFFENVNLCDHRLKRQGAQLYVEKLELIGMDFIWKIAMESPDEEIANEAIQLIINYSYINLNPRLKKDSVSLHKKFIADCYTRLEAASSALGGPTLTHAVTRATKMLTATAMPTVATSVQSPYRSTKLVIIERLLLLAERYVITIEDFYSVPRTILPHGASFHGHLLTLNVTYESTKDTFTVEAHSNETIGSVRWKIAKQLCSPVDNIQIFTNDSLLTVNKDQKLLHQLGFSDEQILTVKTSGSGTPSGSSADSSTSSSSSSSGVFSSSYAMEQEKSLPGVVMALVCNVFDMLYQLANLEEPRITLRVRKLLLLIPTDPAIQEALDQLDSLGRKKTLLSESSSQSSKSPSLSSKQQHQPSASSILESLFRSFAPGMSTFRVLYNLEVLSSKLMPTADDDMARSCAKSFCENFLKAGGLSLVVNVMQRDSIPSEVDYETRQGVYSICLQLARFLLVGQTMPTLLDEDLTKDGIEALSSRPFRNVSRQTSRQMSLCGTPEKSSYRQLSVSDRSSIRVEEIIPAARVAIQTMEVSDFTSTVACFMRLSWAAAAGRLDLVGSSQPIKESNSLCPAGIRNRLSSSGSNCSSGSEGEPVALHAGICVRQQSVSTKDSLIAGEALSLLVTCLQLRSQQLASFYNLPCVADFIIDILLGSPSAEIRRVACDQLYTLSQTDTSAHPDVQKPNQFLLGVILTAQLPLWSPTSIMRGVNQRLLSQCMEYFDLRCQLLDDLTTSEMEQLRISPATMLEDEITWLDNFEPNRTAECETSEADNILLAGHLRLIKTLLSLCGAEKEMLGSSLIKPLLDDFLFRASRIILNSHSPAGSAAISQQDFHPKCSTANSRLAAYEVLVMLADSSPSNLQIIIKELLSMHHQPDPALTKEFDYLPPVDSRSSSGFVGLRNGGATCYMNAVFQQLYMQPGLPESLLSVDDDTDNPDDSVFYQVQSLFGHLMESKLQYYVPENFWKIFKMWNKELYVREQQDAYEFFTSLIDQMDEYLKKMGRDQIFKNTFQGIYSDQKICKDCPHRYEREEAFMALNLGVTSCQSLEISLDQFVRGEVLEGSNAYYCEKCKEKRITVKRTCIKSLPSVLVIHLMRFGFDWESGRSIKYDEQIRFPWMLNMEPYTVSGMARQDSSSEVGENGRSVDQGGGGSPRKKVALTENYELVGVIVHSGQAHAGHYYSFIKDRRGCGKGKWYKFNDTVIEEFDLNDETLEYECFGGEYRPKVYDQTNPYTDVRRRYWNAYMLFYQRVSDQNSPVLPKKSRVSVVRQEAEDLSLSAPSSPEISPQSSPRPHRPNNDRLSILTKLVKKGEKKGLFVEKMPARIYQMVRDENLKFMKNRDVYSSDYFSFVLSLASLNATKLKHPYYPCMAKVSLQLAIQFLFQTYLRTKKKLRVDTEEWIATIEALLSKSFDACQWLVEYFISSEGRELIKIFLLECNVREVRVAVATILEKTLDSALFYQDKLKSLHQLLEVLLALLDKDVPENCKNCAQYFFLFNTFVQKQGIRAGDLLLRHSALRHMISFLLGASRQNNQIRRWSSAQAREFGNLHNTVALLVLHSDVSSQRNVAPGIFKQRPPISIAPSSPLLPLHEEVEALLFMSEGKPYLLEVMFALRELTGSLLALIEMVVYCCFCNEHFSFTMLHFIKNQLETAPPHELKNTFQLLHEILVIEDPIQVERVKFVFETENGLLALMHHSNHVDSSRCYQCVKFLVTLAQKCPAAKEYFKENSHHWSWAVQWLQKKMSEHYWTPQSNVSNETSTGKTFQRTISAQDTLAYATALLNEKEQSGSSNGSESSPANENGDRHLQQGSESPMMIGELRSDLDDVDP", "how_it_was_run": "as §1"}, "[3]": {"molecular_target": "T2, USP25 (UniProt Q9UHP3)", "T2 sequence (whole entry)": "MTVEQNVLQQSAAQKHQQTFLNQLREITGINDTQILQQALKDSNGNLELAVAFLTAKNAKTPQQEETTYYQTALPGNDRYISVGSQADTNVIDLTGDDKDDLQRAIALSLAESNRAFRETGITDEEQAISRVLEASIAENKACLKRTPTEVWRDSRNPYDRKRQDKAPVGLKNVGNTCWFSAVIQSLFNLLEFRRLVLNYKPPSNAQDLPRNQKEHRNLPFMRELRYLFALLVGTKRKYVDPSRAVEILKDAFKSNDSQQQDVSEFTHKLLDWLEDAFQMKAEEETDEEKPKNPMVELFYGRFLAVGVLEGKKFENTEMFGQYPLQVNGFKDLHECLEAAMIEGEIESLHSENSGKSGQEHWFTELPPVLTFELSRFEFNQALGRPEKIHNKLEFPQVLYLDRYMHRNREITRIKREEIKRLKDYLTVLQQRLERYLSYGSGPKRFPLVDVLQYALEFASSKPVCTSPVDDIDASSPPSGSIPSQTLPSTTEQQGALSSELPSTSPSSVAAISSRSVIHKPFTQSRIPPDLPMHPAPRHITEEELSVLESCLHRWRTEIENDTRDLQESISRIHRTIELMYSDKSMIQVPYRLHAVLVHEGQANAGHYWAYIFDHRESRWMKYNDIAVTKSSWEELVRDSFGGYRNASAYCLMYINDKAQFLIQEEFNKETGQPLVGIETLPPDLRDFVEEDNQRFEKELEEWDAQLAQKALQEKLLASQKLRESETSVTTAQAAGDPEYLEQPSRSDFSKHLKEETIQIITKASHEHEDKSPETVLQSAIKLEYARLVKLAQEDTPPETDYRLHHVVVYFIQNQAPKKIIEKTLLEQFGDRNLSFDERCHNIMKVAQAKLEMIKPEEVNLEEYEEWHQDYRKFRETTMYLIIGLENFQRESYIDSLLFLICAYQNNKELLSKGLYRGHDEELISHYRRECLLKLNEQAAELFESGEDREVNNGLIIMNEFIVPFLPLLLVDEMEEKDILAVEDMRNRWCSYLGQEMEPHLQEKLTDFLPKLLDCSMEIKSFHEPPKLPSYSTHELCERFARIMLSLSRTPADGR", "how_it_was_run": "as §1"}, "[4]": {"molecular_target": "T3, USP28 (UniProt Q96RU2)", "T3 sequence (whole entry)": "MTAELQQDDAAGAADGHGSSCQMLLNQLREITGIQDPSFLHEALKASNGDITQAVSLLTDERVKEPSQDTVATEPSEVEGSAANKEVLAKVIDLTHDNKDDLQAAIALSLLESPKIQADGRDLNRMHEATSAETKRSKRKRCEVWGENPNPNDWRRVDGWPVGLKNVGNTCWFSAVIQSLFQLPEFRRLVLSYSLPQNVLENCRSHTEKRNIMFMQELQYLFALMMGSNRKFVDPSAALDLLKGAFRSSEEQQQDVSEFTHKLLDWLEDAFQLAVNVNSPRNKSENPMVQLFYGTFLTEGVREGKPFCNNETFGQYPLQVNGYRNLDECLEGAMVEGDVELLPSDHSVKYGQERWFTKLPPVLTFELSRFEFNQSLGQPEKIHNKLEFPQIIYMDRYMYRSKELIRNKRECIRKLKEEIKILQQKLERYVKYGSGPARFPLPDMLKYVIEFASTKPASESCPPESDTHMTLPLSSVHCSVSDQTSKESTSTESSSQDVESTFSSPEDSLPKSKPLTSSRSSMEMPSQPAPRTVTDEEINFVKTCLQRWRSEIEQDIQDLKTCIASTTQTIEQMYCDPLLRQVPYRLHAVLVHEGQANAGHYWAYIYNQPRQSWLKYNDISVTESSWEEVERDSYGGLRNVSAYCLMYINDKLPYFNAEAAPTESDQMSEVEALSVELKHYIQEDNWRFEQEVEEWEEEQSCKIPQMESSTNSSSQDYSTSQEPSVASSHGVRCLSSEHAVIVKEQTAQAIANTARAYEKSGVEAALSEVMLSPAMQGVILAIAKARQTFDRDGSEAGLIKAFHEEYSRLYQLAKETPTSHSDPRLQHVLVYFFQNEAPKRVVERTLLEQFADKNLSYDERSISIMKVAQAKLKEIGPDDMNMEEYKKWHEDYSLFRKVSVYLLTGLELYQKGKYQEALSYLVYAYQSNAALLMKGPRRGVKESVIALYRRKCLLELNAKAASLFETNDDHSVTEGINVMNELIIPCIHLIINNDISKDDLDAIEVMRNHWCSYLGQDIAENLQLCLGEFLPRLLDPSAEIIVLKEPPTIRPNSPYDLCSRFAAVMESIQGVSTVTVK", "how_it_was_run": "as §1"}}, "note": "Unmarked numbers belong to inactive results."}
{"molecule": "Cc1ccccc1CN(C)C(=O)CCl", "values": [{"measurement": "log2 ratio of Biotin-Ahx-Ub-VS probe labelling", "setting": "[1]", "result": -0.829}, {"measurement": "log2 ratio of Biotin-Ahx-Ub-VS probe labelling", "setting": "[2]", "result": "-1.38 (active)"}, {"measurement": "log2 ratio of Biotin-Ahx-Ub-VS probe labelling", "setting": "[3]", "result": "-1.03 (active)"}, {"measurement": "log2 ratio of Biotin-Ahx-Ub-VS probe labelling", "setting": "[4]", "result": "-1.35 (active)"}]}
